Hits are enriched below; roughly 6.6% of the tested compounds scored in any of these assays.
TSG101-PTAP inh = qHTS Assay for Iinhibitors of HIV-1 Budding by Blocking the Interaction of PTAP/TSG101. Fluorescence polarization, FITC-PTAP peptide / Tsg101 binding. 340,000 tested, under 10 active. Tumor susceptibility gene 101 protein (Homo sapiens), Q99816. Potency, µM (series often up to 115 µM), most hits filed as inhibitors; active = well fitted inhibition curve with a large enough effect in the main read-out, with a control signal flat, not every such curve was filed as active; inconclusive = small, poorly fitted or top-dose-only effect, or effect the other way, or a change in a side signal; inactive = no such curve, though single readings can be large or run the other way
Target sequence (Q99816 whole entry, looked up): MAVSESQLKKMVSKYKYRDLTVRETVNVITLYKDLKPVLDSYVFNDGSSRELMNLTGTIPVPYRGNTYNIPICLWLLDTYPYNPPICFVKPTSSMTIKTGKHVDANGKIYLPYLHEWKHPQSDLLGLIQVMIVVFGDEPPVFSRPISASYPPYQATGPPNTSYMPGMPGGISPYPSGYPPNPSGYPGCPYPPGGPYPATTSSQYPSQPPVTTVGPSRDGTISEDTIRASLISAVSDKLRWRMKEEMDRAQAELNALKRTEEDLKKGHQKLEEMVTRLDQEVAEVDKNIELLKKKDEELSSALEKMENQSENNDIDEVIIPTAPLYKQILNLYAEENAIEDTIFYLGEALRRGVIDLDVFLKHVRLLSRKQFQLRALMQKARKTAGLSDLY
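Fluorescence polarization binding of Tsg101 binding domain (10 uM final) to FITC-labeled PTAP peptide (50 nM final) in HEPES pH 7.5 buffer with NaCl, Tween 20, EDTA, TCEP. Compounds added before peptide; binding 20 min at RT.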
KB-3-1 cytotox = qHTS assay for MDR1-selective chemotherapeutics: Primary screen using the parental adenocarcinoma cell KB-3-1; KB-3-1 viability, CellTiter-Glo ATP luminescence, 72 h; AID 1347075, 2019; hit rate 1.4% among 400,000; Potency, µM (series often up to 46.1 µM), most hits filed as cytotoxic; note: nearly all actives have a fitted effect of over 60% in size
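Parental KB-3-1 adenocarcinoma cells in phenol-red-free DMEM with 10% FBS were pin-treated with compounds at several concentrations, incubated 72 h at 37 °C, and viability read by CellTiter-Glo luminescence; concentration-effect curves were fitted after normalization.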
RGS4 inh = Inhibitors of Regulator of G Protein Signaling (RGS) 4: qHTS; Regulator of G-protein signaling 4 (Homo sapiens), P49798; Transcreener GDP fluorescence polarization, RGS4-accelerated GTP hydrolysis; Potency, µM (highest dose often 114 µM), usual class: inhibitors; hit rate 0.039% among 390,000; note: nearly all actives have a fitted effect of over 75% in size
Target sequence (P49798 whole entry, looked up): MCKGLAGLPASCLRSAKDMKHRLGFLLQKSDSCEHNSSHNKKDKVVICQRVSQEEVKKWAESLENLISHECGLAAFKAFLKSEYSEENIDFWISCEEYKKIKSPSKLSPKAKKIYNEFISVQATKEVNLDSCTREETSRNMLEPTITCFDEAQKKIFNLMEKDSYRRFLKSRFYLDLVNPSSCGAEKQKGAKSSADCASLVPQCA
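MLSMR compounds (23 nl, pin-transferred) preincubated 10 min at room temperature with a 500nM (2x) first reagent, then RGS4 at 900nM (2x) plus Transcreener GDP mix added; fluorescence polarization (620/688 nm) read before and after 90 min at 30 °C.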
SW480 rereplic = A quantitative high throughput screen for small molecules that induce DNA re-replication in SW480 colon adenocarcinoma cells | hit rate 1.8% among 340,000 | AID 624297, 2012 | SW480 DNA re-replication, Hoechst DNA content imaging, 48 h | Potency, µM (doses to about 46.1 µM), actives largely listed as activators; note: nearly all actives have a fitted effect of over 55% in size
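Treated cells incubate 48 hr (37 C, 5% CO2), are stained 40 min with Hoechst, and nuclear fluorescence is enumerated; a rise in nuclei with high DNA signal marks re-replication.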
KB-V1 MDR tox = qHTS assay for MDR1-selective chemotherapeutics: Primary screen using the drug-selected MDR subline cells KB-V1 | KB-V1 MDR cells viability, CellTiter-Glo, 72 h | Potency, µM (doses to about 46.1 µM), actives largely listed as cytotoxic | hit rate 3.4% among 400,000; note: nearly all actives have a fitted effect of over 60% in size
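Compound-treated KB-V1 multidrug-resistant cells, 72 h, 37 degrees C; viability by CellTiter-Glo. Fitted qHTS curves give the values.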
MCF10A rereplic = A quantitative high throughput screen for small molecules that induce DNA re-replication in MCF 10a normal breast cells; hit rate 2.9% among 350,000; MCF 10A DNA re-replication, Hoechst nuclear intensity, 48 h; AID 624296, 2012; Potency, µM (doses to about 46.1 µM), actives largely listed as activators; note: nearly all actives have a fitted effect of over 50% in size
Hits are given with their value; – = inactive; ? = inconclusive; · = no result given; [ ] = another dose, or the depositor's remark. Unless noted, calls come from the whole dose curve; as a rule, active = well fitted curve in the direction sought with a large enough effect; inconclusive = small, poorly fitted or top-dose-only effect, or another doubt; inactive = no such curve, though single readings can be large; an effect the other way counts as inactive or inconclusive.

SMILES	TSG101-PTAP inh	KB-3-1 cytotox	RGS4 inh	SW480 rereplic	KB-V1 MDR tox	MCF10A rereplic
CCN(CC)c1ccc2cc(-c3nc4ccccc4n3C)c(=O)oc2c1	?	0.231µM	–	0.581µM	0.411µM	?
COc1ccc(NC(=O)c2cccc(S(=O)(=O)N(C)c3ccccc3)c2)cn1	–	?	–	–	3.3µM	–
Cc1cc(C)c(C#N)c(SCC(=O)Nc2nnc(-c3ccccc3)s2)n1	–	–	–	–	–	10.3µM
Cc1cc(-c2ccc(S(=O)(=O)Nc3cc(Cl)ccc3C)s2)on1	·	?	–	·	?	·
CCCCn1c(N)c(N(CC)C(=O)c2cnc(C)cn2)c(=O)[nH]c1=O	–	–	–	–	–	–
O=C(Nc1ccc([N+](=O)[O-])cc1)C(Cc1ccccc1)N1C(=O)c2cccc3cccc(c23)C1=O (configuration not stated)	–	?	–	18.4µM	?	11.6µM
COc1cc2c(c(OC)c1OC)-c1ccc(SC)c(=O)cc1C(NC=O)CC2 (configuration not stated)	–	0.0065µM	–	?	0.29µM	?
S=c1[nH]cnc2scc(-c3ccc(Br)cc3)c12	–	?	–	12µM	?	?
COC(=O)c1ccc(C(=O)OC)c(NC(=S)N2CCC(N3CCCCC3)CC2)c1	–	–	–	–	–	–
Cc1ccc2nc(N3CC(=O)Nc4ccccc43)nc(-c3ccccc3)c2c1	–	–	–	18µM	?	3.3µM
CCOc1ccc(CCNC(=O)CCc2cn(Cc3ccc(C)cc3)c3ccccc23)cc1	·	·	–	·	·	·
O=C(NCc1ccccc1)Nc1cccn(Cc2ccc(F)cc2)c1=O	–	–	–	–	12µM	–
CC(=O)ON(C(C)=O)S(=O)(=O)c1ccc(Cl)cc1	·	·	–	·	·	·
O=C(N/N=C/C(Cl)=C/c1ccc([N+](=O)[O-])cc1)C(=O)Nc1ccc(C(=O)O)cc1	–	–	–[11.4 µM]	?	–	?
CCCc1cc(=O)n2c(C(=O)Nc3ccc(OCC)cc3)c(C(=O)Nc3ccc(C)cc3)sc2n1	·	–	–	·	?	·
O=CNc1ccc(/C=C/c2ccnc3ccccc23)cc1	·	–	·	·	–	·
NN=C1c2cc(S(=O)(=O)NCCO)ccc2-c2ccc(S(=O)(=O)NCCO)cc21	·	?	–	·	–	·
CCN(C)c1ccc(/C=N\n2nnnc2N)cc1	–	5.17µM	–	?	2.59µM	?
COc1ccc(-n2c(=O)c3c(c4cc(OC)ccc4n3C)n(CC(=O)N3CCCC3)c2=O)cc1	·	–	–	·	–	·
COc1ccc(OC)c(S(=O)(=O)N2CCC(n3c(C)nc4cccnc43)CC2)c1	·	–	–	·	–	·
O=C(Nc1nc2ccc(F)cc2s1)C1CCN(S(=O)(=O)c2cc([N+](=O)[O-])ccc2Cl)CC1	–	15µM	–	?	15µM	?
CCOc1ccc(S(=O)(=O)NCc2ccncc2)cc1	–	0.82µM	–	–	0.65µM	–
Cc1cc(C)cc(NC(=O)CSc2nnc(-c3ccccc3C)o2)c1	–	–	–	–	12µM	–
COc1ccc(C(=O)c2cn[nH]c2-c2cc(Cl)ccc2O)cc1	–	?	–	?	18µM	–
CCc1cc(C(=O)N/N=C/c2ccc(O)cc2)c2ccccc2n1	–	?	–	?	–	23µM
SMILES	TSG101-PTAP inh	KB-3-1 cytotox	RGS4 inh	SW480 rereplic	KB-V1 MDR tox	MCF10A rereplic
Cc1ccc(S(=O)(=O)N2CN(Cc3ccco3)c3nc4ccccc4nc32)cc1	–	–	–	–	–	–
CC(C)[C@H]1COCCS(=O)(=O)N1Cc1cccc([N+](=O)[O-])c1	·	–	·	·	–	·
Cc1ccc(C2CC2C(=O)NNC(=S)Nc2cccc(C)c2)cc1 (configuration not stated)	–	–	–	?	16µM	?
CCOC(=O)COc1ccc(C)cc1C(=O)c1ccn2nc(-c3ccc(Cl)cc3)cc2n1	·	–	–	·	–	·
Cc1cc(C)c2c(c1)/C(=N/NC(=O)c1cc(C)oc1C)CCC2	–	–	–	2.9µM	–	?
CC(C)(C)CC(=O)NCc1cccs1	–	–	–	–	–	–
CCc1cccc(NC(=O)Cn2c(=O)n(CC(=O)NCCc3ccccc3)c(=O)c3ccccc32)c1	·	–	–	·	–	·
COCCCNC(=O)c1c(C)nn(-c2ccc(F)cc2)c1-n1cccc1	·	–	–	·	?	·
O=C1Nc2ccc(Br)cc2/C1=C/C(=O)c1ccccc1	–	?	?	?	?	18µM
Cc1[nH]nc(C(=O)NN=Cc2ccccc2Cl)c1N=NN(C)C	–	–	?	15µM	–	16µM
CC1Cc2ccccc2N1C(=O)CSc1ccccc1 (configuration not stated)	–	–	–	–	16µM	–
O=C(Nc1ccccn1)C1CCN(S(=O)(=O)c2cccs2)CC1	–	–	–	–	?	–
CC(C)(C)N1CC(c2nc3ccccc3n2CCOc2ccccc2)CC1=O (configuration not stated)	–	–	–	–	–	–

Source: PubChem BioAssay (National Center for Advancing Translational Sciences (NCATS))
